First the molecules themselves.
T1: RBFOX1 RRM (Homo sapiens, UniProt Q9NWB1 109-208)
T1 sequence: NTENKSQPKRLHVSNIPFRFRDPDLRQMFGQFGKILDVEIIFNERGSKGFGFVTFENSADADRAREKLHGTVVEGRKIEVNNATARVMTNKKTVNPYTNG

B1: UAAUAUG (DNA:RNA)
RNA: GGGAGACCGGAAUUCAGAUUGUCCUAAUAUGUUAAAUCCCGUCGUAGCCACCA
DNA 1: CAATCTGAATTCCGGTCTCCC
DNA 2: TGGTGGCTACGACGGGATT
B2: AGGACGU (DNA:RNA)
RNA: GGGAGACCGGAAUUCAGAUUGUCCAGGACGUUUAAAUCCCGUCGUAGCCACCA
DNA 1: CAATCTGAATTCCGGTCTCCC
DNA 2: TGGTGGCTACGACGGGATT
B3: GAUCGUC (DNA:RNA)
RNA: B1 RNA with U25G, A27U, U28C, A29G, G31C
DNA 1: CAATCTGAATTCCGGTCTCCC
DNA 2: TGGTGGCTACGACGGGATT
B4: AUUACAA (DNA:RNA)
RNA: B2 RNA with G26U, G27U, G30A, U31A
DNA 1: CAATCTGAATTCCGGTCTCCC
DNA 2: TGGTGGCTACGACGGGATT
B5: CCUAUUU (DNA:RNA)
RNA: B2 RNA with A25C, G26C, G27U, C29U, G30U
DNA 1: CAATCTGAATTCCGGTCTCCC
DNA 2: TGGTGGCTACGACGGGATT
B6: CUUAUAA (DNA:RNA)
RNA: B2 RNA with A25C, G26U, G27U, C29U, G30A, U31A
DNA 1: CAATCTGAATTCCGGTCTCCC
DNA 2: TGGTGGCTACGACGGGATT
B7: CGGGUAA (DNA:RNA)
RNA: B2 RNA with A25C, A28G, C29U, G30A, U31A
DNA 1: CAATCTGAATTCCGGTCTCCC
DNA 2: TGGTGGCTACGACGGGATT
B8: CAGCGAG (DNA:RNA)
RNA: B1 RNA with U25C, A27G, U28C, A29G, U30A
DNA 1: CAATCTGAATTCCGGTCTCCC
DNA 2: TGGTGGCTACGACGGGATT
B9: CGGGGUU (DNA:RNA)
RNA: B2 RNA with A25C, A28G, C29G, G30U
DNA 1: CAATCTGAATTCCGGTCTCCC
DNA 2: TGGTGGCTACGACGGGATT
B10: CGGGGGU (DNA:RNA)
RNA: B2 RNA with A25C, A28G, C29G
DNA 1: CAATCTGAATTCCGGTCTCCC
DNA 2: TGGTGGCTACGACGGGATT
B11: CCGGGGU (DNA:RNA)
RNA: B2 RNA with A25C, G26C, A28G, C29G
DNA 1: CAATCTGAATTCCGGTCTCCC
DNA 2: TGGTGGCTACGACGGGATT
B12: GGGGGGU (DNA:RNA)
RNA: B2 RNA with A25G, A28G, C29G
DNA 1: CAATCTGAATTCCGGTCTCCC
DNA 2: TGGTGGCTACGACGGGATT
B13: GGGGUUU (DNA:RNA)
RNA: B2 RNA with A25G, A28G, C29U, G30U
DNA 1: CAATCTGAATTCCGGTCTCCC
DNA 2: TGGTGGCTACGACGGGATT
B14: GGUUUUU (DNA:RNA)
RNA: B2 RNA with A25G, G27U, A28U, C29U, G30U
DNA 1: CAATCTGAATTCCGGTCTCCC
DNA 2: TGGTGGCTACGACGGGATT
B15: GCGGGUU (DNA:RNA)
RNA: B2 RNA with A25G, G26C, A28G, C29G, G30U
DNA 1: CAATCTGAATTCCGGTCTCCC
DNA 2: TGGTGGCTACGACGGGATT
B16: GGGGGUU (DNA:RNA)
RNA: B2 RNA with A25G, A28G, C29G, G30U
DNA 1: CAATCTGAATTCCGGTCTCCC
DNA 2: TGGTGGCTACGACGGGATT
B17: GCGGGGU (DNA:RNA)
RNA: B2 RNA with A25G, G26C, A28G, C29G
DNA 1: CAATCTGAATTCCGGTCTCCC
DNA 2: TGGTGGCTACGACGGGATT
B18: AUGGUGU (DNA:RNA)
RNA: B2 RNA with G26U, A28G, C29U
DNA 1: CAATCTGAATTCCGGTCTCCC
DNA 2: TGGTGGCTACGACGGGATT
B19: CAUGUGU (DNA:RNA)
RNA: B2 RNA with A25C, G26A, G27U, A28G, C29U
DNA 1: CAATCTGAATTCCGGTCTCCC
DNA 2: TGGTGGCTACGACGGGATT
B20: AGAAGGC (DNA:RNA)
RNA: B2 RNA with G27A, C29G, U31C
DNA 1: CAATCTGAATTCCGGTCTCCC
DNA 2: TGGTGGCTACGACGGGATT

Here are results for 20 molecules from paper PMC9911399, “Two distinct binding modes provide the RNA-binding protein RbFox with extraordinary sequence specificity”.

Changes are numbered by the printed parent chain; changes in the protein carry UniProt numbers. The full ranking holds about 16,000 sequences; the median of “ka relative to ugcaugu” is about 0.0091, and the highest 2% start at about 0.032. This excerpt belongs to a sample that is enriched for the highest values.

The assay deals with T1, RBFOX1 RRM. Put plainly: EMSA; HiTS-Eq, 1 nM pool, 10 min; buffer printed only for the single-RNA assays: 10 mM Tris pH 7.5, 150 mM NaCl, 3.4 mM EDTA, 0.001% NP-40, 30 C. The following applies: tags: His6 N-terminal (pET28a); label: 5' 32P. The method, boiled down: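 Purified RbFox RRM (wild type or mutant) was equilibrated for 10 min in 50 µL with 1 nM of a 5′-radiolabelled pool of RNA with 7 randomized nucleotides, its flanks annealed to DNA oligonucleotides, across increasing protein concentrations. Free RNA was separated by 8% native PAGE, excised, reverse-transcribed, PCR-barcoded and sequenced on an Illumina HiSeq 2500. Relative association constants came from read-count changes of each variant against the control reaction, normalised to the cognate motif.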
On the technique in general: A gel shift assay detects complexes by their altered migration in electrophoresis.
On to B1, for which the binding signal is 0.0114 KA relative to UGCAUGU.

Take B2: the binding signal was 0.0265 KA relative to UGCAUGU.

As to B3, the binding signal was 0.0199 KA relative to UGCAUGU. Take B4: the binding signal was 0.000272 KA relative to UGCAUGU. Take B5: the binding signal is 0.00115 KA relative to UGCAUGU. On to B6, for which the binding signal was 0.00174 KA relative to UGCAUGU. As for B7, the binding signal was 0.0192 KA relative to UGCAUGU. With B8, the binding signal is 0.00935 KA relative to UGCAUGU. For B9, the binding signal was 0.0339 KA relative to UGCAUGU. On to B10, for which the binding signal is 0.0227 KA relative to UGCAUGU.

Regarding B11, the binding signal was 0.0122 KA relative to UGCAUGU. Under B12 stands 0.0254 KA relative to UGCAUGU. Take B13: the binding signal is 0.046 KA relative to UGCAUGU.

B14: the binding signal was 0.00799 KA relative to UGCAUGU. Under B15 stands 0.0192 KA relative to UGCAUGU; under B16, 0.0471 KA relative to UGCAUGU. For the molecule B17, the binding signal was 0.0285 KA relative to UGCAUGU. With B18, the binding signal was 0.0152 KA relative to UGCAUGU. On to B19, for which the binding signal is 0.0132 KA relative to UGCAUGU.

In the case of B20, the binding signal is 0.00991 KA relative to UGCAUGU.
